# In the supplement of paper PMC11732987, “Enantioselective OTUD7B fragment discovery through chemoproteomics screening and high-throughput optimisation” (Communications Chemistry, 2025):
# A number with no mark means an inactive call.
# Key:
# Assay in all cases: log2 ratio of Biotin-Ahx-Ub-VS probe labelling (fragment/DMSO); higher = less target engagement (more negative = stronger competition), active = hit call of the paper (q ≤ 0.05, log2 ratio ≤ -1)
# Conditions in all cases: compound concentration: 200 uM; treatment time: 3 h
# USP19 = target: T1, USP19 (UniProt O94966)
# T1 sequence (whole entry): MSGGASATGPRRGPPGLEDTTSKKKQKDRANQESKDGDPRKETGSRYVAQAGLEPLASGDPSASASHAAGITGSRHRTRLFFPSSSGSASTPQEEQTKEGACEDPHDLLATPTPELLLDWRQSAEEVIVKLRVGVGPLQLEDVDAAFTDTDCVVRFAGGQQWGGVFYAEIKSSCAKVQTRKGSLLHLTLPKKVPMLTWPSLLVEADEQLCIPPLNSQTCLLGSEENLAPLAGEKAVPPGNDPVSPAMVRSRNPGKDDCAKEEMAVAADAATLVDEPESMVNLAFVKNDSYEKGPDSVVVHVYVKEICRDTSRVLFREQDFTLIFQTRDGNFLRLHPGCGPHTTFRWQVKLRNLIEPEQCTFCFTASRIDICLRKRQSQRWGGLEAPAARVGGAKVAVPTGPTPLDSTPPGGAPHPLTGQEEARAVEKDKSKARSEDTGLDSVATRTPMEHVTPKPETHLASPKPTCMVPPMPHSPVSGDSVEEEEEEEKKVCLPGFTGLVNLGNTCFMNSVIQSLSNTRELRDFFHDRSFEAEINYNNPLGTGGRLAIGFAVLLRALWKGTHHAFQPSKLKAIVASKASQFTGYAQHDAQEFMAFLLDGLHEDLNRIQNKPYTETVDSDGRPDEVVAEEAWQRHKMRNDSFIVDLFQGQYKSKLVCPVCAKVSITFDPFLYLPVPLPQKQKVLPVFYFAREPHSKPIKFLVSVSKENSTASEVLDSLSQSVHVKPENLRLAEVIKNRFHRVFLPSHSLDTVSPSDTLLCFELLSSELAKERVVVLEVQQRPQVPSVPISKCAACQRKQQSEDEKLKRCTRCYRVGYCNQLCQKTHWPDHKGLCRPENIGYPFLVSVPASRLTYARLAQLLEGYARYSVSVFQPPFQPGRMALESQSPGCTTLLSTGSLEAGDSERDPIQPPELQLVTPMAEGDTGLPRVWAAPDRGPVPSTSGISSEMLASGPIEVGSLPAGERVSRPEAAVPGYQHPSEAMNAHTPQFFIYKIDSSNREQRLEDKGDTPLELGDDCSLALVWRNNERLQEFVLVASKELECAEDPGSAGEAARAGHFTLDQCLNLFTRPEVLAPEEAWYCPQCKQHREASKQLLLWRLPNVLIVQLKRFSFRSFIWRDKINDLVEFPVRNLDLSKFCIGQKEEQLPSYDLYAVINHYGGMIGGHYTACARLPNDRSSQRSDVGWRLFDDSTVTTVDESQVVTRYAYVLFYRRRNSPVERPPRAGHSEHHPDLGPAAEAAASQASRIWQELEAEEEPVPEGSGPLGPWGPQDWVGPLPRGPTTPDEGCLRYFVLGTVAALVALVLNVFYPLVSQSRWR
# In short: (§1)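 Average log2 ratios of fragment over vehicle were obtained by unpaired t-test from global-median-normalised Spectronaut label-free quantities. Proteins with ≥2 unique peptides were included. HEK293T lysate (495 µg per sample) was treated in triplicate with fragment at 200 µM or vehicle for 3 h, then with Biotin-Ahx-Ub-VS at 0.5 µM final for 1 h, and labelled DUBs were NeutrAvidin-enriched and run by diaPASEF LC-MS/MS.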
# USP22 = target: T2, USP22 (UniProt Q9UPT9)
# T2 sequence (whole entry): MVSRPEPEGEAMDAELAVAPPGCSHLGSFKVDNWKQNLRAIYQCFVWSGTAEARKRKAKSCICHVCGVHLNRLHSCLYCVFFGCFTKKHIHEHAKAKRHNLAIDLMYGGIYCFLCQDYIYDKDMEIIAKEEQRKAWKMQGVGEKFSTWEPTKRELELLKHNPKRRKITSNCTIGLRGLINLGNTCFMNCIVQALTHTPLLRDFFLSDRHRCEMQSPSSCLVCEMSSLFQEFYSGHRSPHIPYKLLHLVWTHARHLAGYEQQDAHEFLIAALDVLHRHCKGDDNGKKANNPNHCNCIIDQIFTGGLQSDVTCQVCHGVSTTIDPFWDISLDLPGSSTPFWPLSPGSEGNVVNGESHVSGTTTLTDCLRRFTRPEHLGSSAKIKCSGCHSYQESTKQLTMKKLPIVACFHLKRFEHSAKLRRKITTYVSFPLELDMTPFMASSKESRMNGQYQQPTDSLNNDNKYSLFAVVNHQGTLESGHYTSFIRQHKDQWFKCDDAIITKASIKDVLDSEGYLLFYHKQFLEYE
# In short: as §1
# USP24 = USP24 (UniProt Q9UPU5)
# In short: as §1
# USP25 = target: T3, USP25 (UniProt Q9UHP3)
# T3 sequence (whole entry): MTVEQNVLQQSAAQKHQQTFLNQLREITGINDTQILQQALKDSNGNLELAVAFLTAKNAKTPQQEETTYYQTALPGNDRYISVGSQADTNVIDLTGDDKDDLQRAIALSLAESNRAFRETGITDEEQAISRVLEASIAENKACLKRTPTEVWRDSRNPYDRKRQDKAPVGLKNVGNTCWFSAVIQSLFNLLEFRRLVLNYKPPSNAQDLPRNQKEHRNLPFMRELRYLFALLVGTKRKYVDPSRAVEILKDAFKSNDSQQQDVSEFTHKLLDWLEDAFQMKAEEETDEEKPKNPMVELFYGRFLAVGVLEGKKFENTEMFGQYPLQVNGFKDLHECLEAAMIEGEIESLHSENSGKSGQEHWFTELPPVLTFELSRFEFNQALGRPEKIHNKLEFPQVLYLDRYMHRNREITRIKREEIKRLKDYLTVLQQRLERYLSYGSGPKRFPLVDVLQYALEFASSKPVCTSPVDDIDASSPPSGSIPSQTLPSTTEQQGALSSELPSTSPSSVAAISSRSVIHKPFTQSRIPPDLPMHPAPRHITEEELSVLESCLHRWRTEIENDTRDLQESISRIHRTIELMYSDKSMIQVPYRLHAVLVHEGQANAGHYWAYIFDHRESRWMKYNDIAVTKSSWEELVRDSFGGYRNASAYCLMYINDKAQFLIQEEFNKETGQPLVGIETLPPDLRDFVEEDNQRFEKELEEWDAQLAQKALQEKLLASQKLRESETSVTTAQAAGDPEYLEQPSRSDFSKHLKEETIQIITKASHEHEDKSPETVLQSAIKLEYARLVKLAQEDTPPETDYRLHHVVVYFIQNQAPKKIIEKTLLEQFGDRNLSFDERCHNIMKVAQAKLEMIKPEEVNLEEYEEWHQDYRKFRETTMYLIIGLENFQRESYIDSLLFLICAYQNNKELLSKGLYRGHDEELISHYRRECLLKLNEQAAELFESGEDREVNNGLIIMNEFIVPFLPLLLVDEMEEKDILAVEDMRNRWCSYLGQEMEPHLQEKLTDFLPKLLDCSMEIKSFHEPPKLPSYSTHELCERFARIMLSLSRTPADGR
# In short: as §1
# USP28 = target: T4, USP28 (UniProt Q96RU2)
# T4 sequence (whole entry): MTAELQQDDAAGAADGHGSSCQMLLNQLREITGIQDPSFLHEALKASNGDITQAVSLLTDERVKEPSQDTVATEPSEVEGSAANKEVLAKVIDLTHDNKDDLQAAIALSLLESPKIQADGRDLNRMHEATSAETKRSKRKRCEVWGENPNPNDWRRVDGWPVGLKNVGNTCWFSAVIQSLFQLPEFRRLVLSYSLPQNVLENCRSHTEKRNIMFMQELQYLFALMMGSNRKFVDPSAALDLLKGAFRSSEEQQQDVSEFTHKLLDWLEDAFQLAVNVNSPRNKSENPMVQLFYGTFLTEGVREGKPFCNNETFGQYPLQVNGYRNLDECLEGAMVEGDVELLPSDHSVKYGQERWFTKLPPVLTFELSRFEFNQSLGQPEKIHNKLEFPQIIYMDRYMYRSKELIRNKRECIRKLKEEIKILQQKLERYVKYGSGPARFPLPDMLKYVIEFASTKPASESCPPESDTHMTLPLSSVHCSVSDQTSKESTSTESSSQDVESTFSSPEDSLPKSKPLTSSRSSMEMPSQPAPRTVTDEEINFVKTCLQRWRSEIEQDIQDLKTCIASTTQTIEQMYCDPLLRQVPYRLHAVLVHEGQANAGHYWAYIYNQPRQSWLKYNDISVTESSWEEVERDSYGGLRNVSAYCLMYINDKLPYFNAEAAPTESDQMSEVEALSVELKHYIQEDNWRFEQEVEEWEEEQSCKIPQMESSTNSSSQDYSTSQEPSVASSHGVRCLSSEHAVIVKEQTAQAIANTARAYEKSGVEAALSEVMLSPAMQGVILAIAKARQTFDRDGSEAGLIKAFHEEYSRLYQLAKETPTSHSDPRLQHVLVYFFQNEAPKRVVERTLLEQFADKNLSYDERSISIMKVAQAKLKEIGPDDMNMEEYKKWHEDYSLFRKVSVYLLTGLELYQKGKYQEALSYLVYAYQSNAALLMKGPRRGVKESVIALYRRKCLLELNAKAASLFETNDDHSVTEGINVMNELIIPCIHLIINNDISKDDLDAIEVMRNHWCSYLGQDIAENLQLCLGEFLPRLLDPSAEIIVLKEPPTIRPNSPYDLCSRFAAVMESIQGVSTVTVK
# In short: as §1
# Chain of USP24 (Q9UPU5 whole entry): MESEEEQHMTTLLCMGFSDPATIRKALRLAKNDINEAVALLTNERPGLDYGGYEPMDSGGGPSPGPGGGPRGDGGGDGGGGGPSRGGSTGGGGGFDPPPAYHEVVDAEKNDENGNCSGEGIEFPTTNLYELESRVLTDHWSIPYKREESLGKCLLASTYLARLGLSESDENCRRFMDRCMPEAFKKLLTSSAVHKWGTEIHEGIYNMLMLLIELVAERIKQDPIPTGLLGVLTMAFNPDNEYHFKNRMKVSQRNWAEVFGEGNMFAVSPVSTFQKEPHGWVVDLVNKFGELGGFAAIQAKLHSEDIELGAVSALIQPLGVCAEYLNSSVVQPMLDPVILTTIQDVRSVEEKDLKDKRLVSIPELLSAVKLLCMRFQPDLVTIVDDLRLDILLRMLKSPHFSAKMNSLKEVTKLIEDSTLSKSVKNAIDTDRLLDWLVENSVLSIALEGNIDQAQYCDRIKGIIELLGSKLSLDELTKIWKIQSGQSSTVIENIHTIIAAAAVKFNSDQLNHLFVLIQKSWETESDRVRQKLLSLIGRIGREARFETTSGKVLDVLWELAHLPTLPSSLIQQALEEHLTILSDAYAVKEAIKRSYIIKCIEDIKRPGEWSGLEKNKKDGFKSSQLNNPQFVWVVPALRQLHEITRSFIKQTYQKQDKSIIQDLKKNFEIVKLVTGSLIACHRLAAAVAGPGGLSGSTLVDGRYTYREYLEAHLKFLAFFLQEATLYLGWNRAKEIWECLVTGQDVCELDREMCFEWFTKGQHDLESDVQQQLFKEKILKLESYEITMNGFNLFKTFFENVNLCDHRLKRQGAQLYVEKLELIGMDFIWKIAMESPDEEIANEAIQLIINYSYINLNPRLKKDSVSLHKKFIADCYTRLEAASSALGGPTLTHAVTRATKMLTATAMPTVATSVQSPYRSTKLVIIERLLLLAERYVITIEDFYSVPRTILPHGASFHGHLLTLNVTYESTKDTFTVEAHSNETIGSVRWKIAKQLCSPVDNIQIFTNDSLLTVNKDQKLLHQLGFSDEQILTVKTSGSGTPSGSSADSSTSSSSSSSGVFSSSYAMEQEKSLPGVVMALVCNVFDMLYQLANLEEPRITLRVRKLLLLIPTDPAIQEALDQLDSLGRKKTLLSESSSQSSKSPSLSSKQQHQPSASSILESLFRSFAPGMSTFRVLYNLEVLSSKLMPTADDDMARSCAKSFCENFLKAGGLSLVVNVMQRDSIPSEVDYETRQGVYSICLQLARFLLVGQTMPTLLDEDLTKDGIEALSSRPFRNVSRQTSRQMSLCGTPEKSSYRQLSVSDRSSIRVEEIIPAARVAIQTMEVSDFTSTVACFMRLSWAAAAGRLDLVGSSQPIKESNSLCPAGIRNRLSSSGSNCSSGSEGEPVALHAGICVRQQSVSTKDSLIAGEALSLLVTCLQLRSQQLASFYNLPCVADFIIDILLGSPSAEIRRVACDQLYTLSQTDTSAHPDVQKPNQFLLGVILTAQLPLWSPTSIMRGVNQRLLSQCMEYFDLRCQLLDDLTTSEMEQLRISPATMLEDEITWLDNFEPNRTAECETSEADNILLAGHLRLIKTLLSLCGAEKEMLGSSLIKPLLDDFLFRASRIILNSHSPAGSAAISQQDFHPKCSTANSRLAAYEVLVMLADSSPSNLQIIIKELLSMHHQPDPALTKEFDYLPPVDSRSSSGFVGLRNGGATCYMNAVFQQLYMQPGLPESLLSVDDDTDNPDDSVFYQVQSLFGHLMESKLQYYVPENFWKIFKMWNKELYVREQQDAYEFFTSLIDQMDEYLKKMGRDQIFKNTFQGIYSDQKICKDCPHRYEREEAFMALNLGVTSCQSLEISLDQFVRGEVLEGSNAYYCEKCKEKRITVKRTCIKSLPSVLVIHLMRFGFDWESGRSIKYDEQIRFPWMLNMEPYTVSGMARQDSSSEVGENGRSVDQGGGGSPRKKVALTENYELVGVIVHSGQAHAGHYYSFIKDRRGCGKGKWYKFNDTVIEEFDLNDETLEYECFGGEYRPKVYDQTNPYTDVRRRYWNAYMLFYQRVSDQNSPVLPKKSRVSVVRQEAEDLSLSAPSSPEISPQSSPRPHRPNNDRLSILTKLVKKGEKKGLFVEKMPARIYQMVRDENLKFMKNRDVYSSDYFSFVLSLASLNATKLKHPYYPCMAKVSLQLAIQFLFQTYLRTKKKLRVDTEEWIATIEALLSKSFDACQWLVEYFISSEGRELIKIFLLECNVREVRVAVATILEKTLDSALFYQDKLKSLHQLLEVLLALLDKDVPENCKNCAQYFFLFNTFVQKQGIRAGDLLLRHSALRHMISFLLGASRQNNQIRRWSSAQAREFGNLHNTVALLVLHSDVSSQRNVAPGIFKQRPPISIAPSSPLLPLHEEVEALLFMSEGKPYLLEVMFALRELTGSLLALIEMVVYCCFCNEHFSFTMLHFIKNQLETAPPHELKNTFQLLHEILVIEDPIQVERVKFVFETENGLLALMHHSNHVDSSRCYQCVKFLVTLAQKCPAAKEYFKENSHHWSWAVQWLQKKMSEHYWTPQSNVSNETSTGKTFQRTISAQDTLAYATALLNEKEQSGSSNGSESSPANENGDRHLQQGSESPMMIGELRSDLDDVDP
structure (smiles),measurement,setting,value
N#Cc1ccc(Cl)cc1NC(=O)CCl,log2 ratio of Biotin-Ahx-Ub-VS probe labelling,USP19,-0.121
same,log2 ratio of Biotin-Ahx-Ub-VS probe labelling,USP22,0.184
same,log2 ratio of Biotin-Ahx-Ub-VS probe labelling,USP24,-0.83
same,log2 ratio of Biotin-Ahx-Ub-VS probe labelling,USP25,-0.912
same,log2 ratio of Biotin-Ahx-Ub-VS probe labelling,USP28,-1.49 (active)
